# Where “and” joins values, the source holds several entries; their conditions need not be identical. Identical values can stand only once. About 83,000 compounds went through this panel and 20% of them were active in at least one assay; those are over-represented in the sample as a whole.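 Treatment: one concentration, 48 hours, 96-well format. Scoring: percent growth, with anything below 10 considered active.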 Unmarked numbers belong to inactive results. Calls of active or inactive are those of the source.
# Test system: CCRF-CEM leukemia
# Assay: NCI-60 one-dose screen, 48 h (100 = growth as untreated, 0 = no growth, -100 = all killed)
# Details: 10 µM
# Method: Growth inhibition of the CCRF-CEM human tumor cell line is measured as a screen for anti-cancer activity. Cells are grown in 96 well plates and exposed to the test compound for 48 hours. Compounds are tested at a single concentration, which is 10^-5 M for most compounds. The reported endpoint is percent growth (GI% or GIPRCNT), where numbers from 0 - 100% represent growth inhibition, and numbers from -100% - 0 represent cell death. For example, a value of 40 represents 60% growth inhibition. A value of 0 means no net growth occurred over the course of the experiment. A value of -40 indicates 40% of cells at the beginning of the experiment died by the end of the experiment. A value of -100 means all cells are dead at the end of the experiment.
# NCI-60 Human Tumor Cell Lines Screen was performed using the standard one-dose NCI protocol, which is described in more detail at https://dtp.cancer.gov/discovery_development/nci-60/default.htm.
# Compounds with GIPRCNT values below 10 were considered active. Activity score was based on GIPRCNT using the following formula: […]
# Score is 0 for GIPRCNT values of 100 or above, 50 for GIPRCNT values of 0, and 100 for GIPRCNT values of -100.
row,Compound,growth
1,CC(=O)/C=C/c1ccc(OCc2ccc(Cl)cc2)cc1,86.8%

# Same assay, conditions: 10 µM unless noted
row,Compound,growth
1,COc1ccc2nc3cc(Cl)ccc3c(NCCCNCCC(C)O)c2c1 (stereo not given),-24% (active)
2,c1ccc(Cc2cccc[n+]2C(c2ccccc2)c2ccccc2)cc1,48.6%
3,CCN1C(=O)/C(=c2\sc3n(c2=O)C2C(NN=3)N(CC)C(=O)N2CC)c2ccccc21 (stereo not given),25.7%
4,O=C(NNc1ccccc1)c1ccccc1,56.8% and 49.8%
5,O=C(/C=C/c1cccc(Oc2ccc(Cl)cc2)c1)c1ccccc1,-10.5% [100 µM] (active)
6,S=c1nc(CS)[nH]c2ccccc12,102%
7,Cn1cc(C2=C(c3cccc4ccccc34)C(=O)NC2=O)c2cc(Br)ccc21,84%
8,Nc1ncnc2c1C(c1ccc([N+](=O)[O-])cc1)c1sc3c(F)cccc3c1O2 (stereo not given),94.3%
9,COC(=O)/C=C1/SC(=Nc2ccc([N+](=O)[O-])cc2)N(CCc2c[nH]c3ccccc23)C1=O,8.51% (active)
10,Cc1ccc(-c2nc(C#N)c(S(=O)(=O)N(C)C)o2)cc1,-10.9% (active)
11,COc1ccc(-c2nnc3n(C)c(=O)c4ccccc4n23)cc1O,10.7%
12,CC[C@@H]1NC(=O)[C@H]([C@H](O)[C@H](C)C/C=C/c2ccc(CN3C(=O)C(C)=C(C)C3=O)cc2)N(C)C(=O)[C@H](C(C)C)N(C)C(=O)[C@H](CC(C)C)N(C)C(=O)[C@H](CC(C)C)N(C)C(=O)[C@@H](C)NC(=O)[C@H](C)NC(=O)[C@H](CC(C)C)N(C)C(=O)[C@H](C(C)C)NC(=O)[C@H](CC(C)C)N(C)C(=O)CN(C)C1=O,63.6%
13,O=C(NCc1cccnc1)/C(=C\c1ccc(Br)cc1)S(=O)(=O)c1ccccc1,25.2%
14,Nc1n[nH]c2cccc(C#Cc3cccc(C(=O)Nc4ccc(CN5CCOCC5)c(C(F)(F)F)c4)c3)c12,20.7%
15,CN(Cc1ccccc1)c1nc(Cl)c(C2CC(c3ccc(F)cc3)=NN2C=O)s1 (stereo not given),95.6%
16,O=C1/C(=C/c2ccccc2)CN(C(=O)C(Cl)Cl)C/C1=C\c1ccccc1,8.2% (active)
17,O=C(/C=C/c1ccc(F)cc1)Nc1ncc(Cc2ccc(F)cc2)s1,34%
18,O=C(Cc1ccc(F)cc1)c1ccccc1,88%
19,N#C/C(=C\c1ccccc1Cl)c1cc2ccccc2[nH]1,-4.12% (active)

row,Compound,growth
1,Cc1cccc(Cc2cnc(NC(=O)CCCOc3ccc(Cl)cc3)s2)c1,16.3%
2,C/C=C(/C)C(=O)O[C@@H]1CC(C)(C)CC2C34OC(=O)[C@@]21CC[C@@]3(C)[C@]1(C)CCC2C(C)(C)C(=O)CC[C@]2(C)C1C[C@@H]4Cl (stereo not given in full),98.1%
3,CCN(CC)CCCN1C(=O)c2c(c(C)c3c(oc4cc(OC)ccc43)c2C)C1=O,61%
4,COc1ccc(-c2[nH]c3ccccc3c2-c2ccc(OC)cc2)cc1,9.28% (active)
5,CCCCCCCCCCCCCCCCCCn1cc(COc2ccc(C=O)cc2)nn1,103%
6,COc1ccc(/C(C)=C(\c2ccc(OCCN3CCOCC3)cc2)c2ccc(OC(=O)C3CCCCC3)cc2)cc1,111%
7,Nc1n[nH]c2cccc(C#Cc3cccc(NC(=O)c4ccc(N5CCOCC5)c(C(F)(F)F)c4)c3)c12,10.5%
8,Cc1nn(-c2nc(-c3cc4ccccc4oc3=O)cs2)c(C)c1N=Nc1ccccc1,105%
9,Cc1ccc2[nH]c(=S)[nH]c(=O)c2c1,98.8%
10,N=c1ccccn1CCO,102%
11,COC(=O)c1c2c(c(C)[n+]([O-])c1C)C(=O)C(NCCN1CCOCC1)=CC2=O,80.2%
12,Cc1c(O)c(O)cc2c3c(oc12)CC(c1ccc2c(c1)OCO2)CC3=O (stereo not given),69.3%
13,CC1(C)C(N)=Nc2cc(OCCCN3Cc4ccc(OCCc5cn(CC(=O)N6CCC(CCN7CCCC7)CC6)nn5)cc4C3)c(OCC3CC3)cc21,96.2%
14,O=C(c1cccc(Br)c1)N1CCN(c2ccnc3cc(Cl)ccc23)CC1,87.3%
15,CC(Sc1ccccc1)C(=O)O (stereo not given),93.9%
16,C=C(c1ccc(C(=O)O)cc1)c1cc2c(cc1C)C(C)(C)CCC2(C)C,60.4% and 90%
17,Cn1cc(-c2csc(-c3c[nH]c4ccc(F)cc34)n2)c2cnccc21,-32.3% (active)
18,COC1/C=C/OC2(C)Oc3c(C)c(O)c4c(O)c(c(C=NOC(c5ccccc5)c5ccccc5)c(O)c4c3C2=O)NC(=O)/C(C)=C/C=C/C(C)C(O)C(C)C(O)C(C)C(OC(C)=O)C1C (stereo not given),13.5%
19,O=C(/C=C/c1ccccc1)c1cccs1,82.7%

# Same assay, conditions: 100 µM
row,Compound,growth
1,CC(=O)/C=C/c1ccc(OCc2ccc(Cl)cc2)cc1,41.2%

# Source: PubChem BioAssay (NCI)
